# Screen size: about 5,500 compounds; about 2,000 (36%) were called active. Another 18% or so got no clear call; they are omitted. The list shows a part of the results. Unmarked numbers belong to inactive results. No stated cut-off is given here; in the data, active means normalized growth mostly below about 0.91 (no sharp cut-off); inconclusive means no clear call, values can overlap the other calls; inactive means mostly above about 0.92.
# Test: chemical genetic growth profiling, strain panel (AID 1159580);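 further: tested at 20 µM; growth read once vehicle control cultures reached saturation at 30 °C; 1 = growth at the plate median or of vehicle wells; lower values mean less growth of the strain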
# Details: growth OD
smiles,measurement,setting,value
CCC(=O)O[C@H]1CCC2C3CCc4cc(O)ccc4C3CC[C@@]21C (some centres undefined),normalized growth,"S. cerevisiae deletion strains, locus YJL187C, strain SWE1, active compounds read low",0.995
same,normalized growth,"S. cerevisiae deletion strains, locus YJR043C, strain POL32, active compounds read low",0.974
same,normalized growth,"S. cerevisiae deletion strains, locus YJR066W, strain TOR1, active compounds read low",0.728 (active)
same,normalized growth,"S. cerevisiae deletion strains, locus YJR075W, strain HOC1, active compounds read low",0.948
same,normalized growth,"S. cerevisiae deletion strains, locus YKL009W, strain mrt4, active compounds read low",0.986
same,normalized growth,"S. cerevisiae deletion strains, locus YKL068W, active compounds read low",1
same,normalized growth,"S. cerevisiae deletion strains, locus YKL085W, strain MDH1 (second series), active compounds read low",0.936
same,normalized growth,"S. cerevisiae deletion strains, locus YKL085W, strain MDH1, active compounds read low",0.936
same,normalized growth,"S. cerevisiae deletion strains, locus YKL160W, strain elf1, active compounds read low",0.984
same,normalized growth,"S. cerevisiae deletion strains, locus YKL190W, strain CNB1, active compounds read low",1
same,normalized growth,"S. cerevisiae deletion strains, locus YKR001C, strain vps1, active compounds read low",0.927
same,normalized growth,"S. cerevisiae deletion strains, locus YKR026C, strain gcn3, active compounds read low",0.971
same,normalized growth,"S. cerevisiae deletion strains, locus YKR091W, strain srl3, active compounds read low",0.964
same,normalized growth,"S. cerevisiae deletion strains, locus YLL001W, strain dnm1, active compounds read low",0.997
same,normalized growth,"S. cerevisiae deletion strains, locus YLL026W, active compounds read low",1
same,normalized growth,"S. cerevisiae deletion strains, locus YLL041C, strain sdh2, active compounds read low",1.01
same,normalized growth,"S. cerevisiae deletion strains, locus YLR027C, strain aat2, active compounds read low",0.966
same,normalized growth,"S. cerevisiae deletion strains, locus YLR039C, strain RIC1, active compounds read low",0.771
same,normalized growth,"S. cerevisiae deletion strains, locus YLR058C, strain SHM2, active compounds read low",0.871 (active)
same,normalized growth,"S. cerevisiae deletion strains, locus YLR102C, strain apc9, active compounds read low",1
same,normalized growth,"S. cerevisiae deletion strains, locus YLR113W, strain HOG1, active compounds read low",0.287 (active)
same,normalized growth,"S. cerevisiae deletion strains, locus YLR221C, strain rsa3, active compounds read low",0.967
same,normalized growth,"S. cerevisiae deletion strains, locus YLR258W, strain gsy2, active compounds read low",1
same,normalized growth,"S. cerevisiae deletion strains, locus YLR262C, strain YPT6 (second series), active compounds read low",0.676 (active)
same,normalized growth,"S. cerevisiae deletion strains, locus YLR262C, strain YPT6, active compounds read low",0.797
same,normalized growth,"S. cerevisiae deletion strains, locus YLR268W, strain sec22, active compounds read low",0.991
same,normalized growth,"S. cerevisiae deletion strains, locus YLR320W, strain mms22, active compounds read low",0.969
same,normalized growth,"S. cerevisiae deletion strains, locus YLR330W, strain CHS5, active compounds read low",0.984
same,normalized growth,"S. cerevisiae deletion strains, locus YLR342W, strain FKS1 (second series), active compounds read low",0.785 (active)
same,normalized growth,"S. cerevisiae deletion strains, locus YLR342W, strain FKS1, active compounds read low",0.972
same,normalized growth,"S. cerevisiae deletion strains, locus YLR357W, strain rsc2, active compounds read low",0.954
same,normalized growth,"S. cerevisiae deletion strains, locus YLR370C, strain arc18, active compounds read low",0.975
same,normalized growth,"S. cerevisiae deletion strains, locus YLR371W, strain rom2, active compounds read low",1
same,normalized growth,"S. cerevisiae deletion strains, locus YLR384C, strain iki3, active compounds read low",0.994
same,normalized growth,"S. cerevisiae deletion strains, locus YLR418C, strain cdc73, active compounds read low",0.937
same,normalized growth,"S. cerevisiae deletion strains, locus YML016C, strain PPZ1, active compounds read low",0.997
same,normalized growth,"S. cerevisiae deletion strains, locus YML032C, strain rad52, active compounds read low",0.985
same,normalized growth,"S. cerevisiae deletion strains, locus YML120C, strain ndi1, active compounds read low",0.881 (active)
same,normalized growth,"S. cerevisiae deletion strains, locus YML124C, strain tub3, active compounds read low",1
same,normalized growth,"S. cerevisiae deletion strains, locus YMR058W, strain fet3, active compounds read low",0.977
same,normalized growth,"S. cerevisiae deletion strains, locus YMR078C, strain ctf18, active compounds read low",1.02
same,normalized growth,"S. cerevisiae deletion strains, locus YMR125W, strain sto1, active compounds read low",0.982
same,normalized growth,"S. cerevisiae deletion strains, locus YMR129W, active compounds read low",0.979
same,normalized growth,"S. cerevisiae deletion strains, locus YMR205C, strain PFK2, active compounds read low",0.929
same,normalized growth,"S. cerevisiae deletion strains, locus YMR223W, strain ubp8, active compounds read low",0.956
same,normalized growth,"S. cerevisiae deletion strains, locus YMR231W, strain pep5, active compounds read low",1.01
same,normalized growth,"S. cerevisiae deletion strains, locus YMR307W, strain GAS1, active compounds read low",0.766
same,normalized growth,"S. cerevisiae deletion strains, locus YNL067W, strain RPL9B, active compounds read low",0.974
same,normalized growth,"S. cerevisiae deletion strains, locus YNL071W, strain lat1, active compounds read low",0.969
same,normalized growth,"S. cerevisiae deletion strains, locus YNL183C, strain NPR1, active compounds read low",0.755 (active)
same,normalized growth,"S. cerevisiae deletion strains, locus YNL209W, strain ssb2, active compounds read low",0.984
same,normalized growth,"S. cerevisiae deletion strains, locus YNL233W, strain BNI4, active compounds read low",0.784 (active)
same,normalized growth,"S. cerevisiae deletion strains, locus YNL248C, strain rpa49, active compounds read low",0.991
same,normalized growth,"S. cerevisiae deletion strains, locus YNL250W, strain rad50, active compounds read low",0.998
same,normalized growth,"S. cerevisiae deletion strains, locus YNL271C, strain bni1, active compounds read low",1.01
same,normalized growth,"S. cerevisiae deletion strains, locus YNL298W, strain CLA4, active compounds read low",0.999
same,normalized growth,"S. cerevisiae deletion strains, locus YNL307C, strain MCK1, active compounds read low",0.935
same,normalized growth,"S. cerevisiae deletion strains, locus YNL322C, strain KRE1 (second series), active compounds read low",0.977
same,normalized growth,"S. cerevisiae deletion strains, locus YNR049C, strain mso1, active compounds read low",0.986
same,normalized growth,"S. cerevisiae deletion strains, locus YNR052C, strain pop2, active compounds read low",1
same,normalized growth,"S. cerevisiae deletion strains, locus YOL006C, strain TOP1, active compounds read low",0.958
same,normalized growth,"S. cerevisiae deletion strains, locus YOL012C, strain htz1",1.25
same,normalized growth,"S. cerevisiae deletion strains, locus YOL147C, strain pex11, active compounds read low",1
same,normalized growth,"S. cerevisiae deletion strains, locus YOR001W, strain rrp6, active compounds read low",0.98
same,normalized growth,"S. cerevisiae deletion strains, locus YOR061W, strain CKA2, active compounds read low",0.935
same,normalized growth,"S. cerevisiae deletion strains, locus YOR069W, strain VPS5, active compounds read low",0.996
same,normalized growth,"S. cerevisiae deletion strains, locus YOR070C, strain gyp1, active compounds read low",1
same,normalized growth,"S. cerevisiae deletion strains, locus YOR080W, strain dia2, active compounds read low",0.979
same,normalized growth,"S. cerevisiae deletion strains, locus YOR083W, strain WHI5, active compounds read low",0.976
same,normalized growth,"S. cerevisiae deletion strains, locus YOR106W, strain vam3, active compounds read low",0.978
same,normalized growth,"S. cerevisiae deletion strains, locus YOR136W, strain idh2, active compounds read low",1.02
same,normalized growth,"S. cerevisiae deletion strains, locus YOR144C, strain elg1, active compounds read low",1.01
same,normalized growth,"S. cerevisiae deletion strains, locus YOR184W, strain ser1, active compounds read low",0.96
same,normalized growth,"S. cerevisiae deletion strains, locus YOR231W, strain MKK1, active compounds read low",0.483 (active)
same,normalized growth,"S. cerevisiae deletion strains, locus YOR265W, strain rbl2, active compounds read low",0.994
same,normalized growth,"S. cerevisiae deletion strains, locus YOR270C, strain vph1, active compounds read low",0.911
same,normalized growth,"S. cerevisiae deletion strains, locus YOR290C, strain snf2, active compounds read low",0.939
same,normalized growth,"S. cerevisiae deletion strains, locus YOR316C, strain cot1, active compounds read low",1.01
same,normalized growth,"S. cerevisiae deletion strains, locus YPL051W, strain arl3, active compounds read low",1
same,normalized growth,"S. cerevisiae deletion strains, locus YPL078C, strain atp4, active compounds read low",0.992
same,normalized growth,"S. cerevisiae deletion strains, locus YPL106C, strain sse1, active compounds read low",0.839 (active)
same,normalized growth,"S. cerevisiae deletion strains, locus YPL240C, strain hsp82, active compounds read low",1
same,normalized growth,"S. cerevisiae deletion strains, locus YPL256C, strain CLN2, active compounds read low",0.643 (active)
same,normalized growth,"S. cerevisiae deletion strains, locus YPR119W, strain clb2, active compounds read low",0.995
same,normalized growth,"S. cerevisiae deletion strains, locus YPR141C, strain kar3, active compounds read low",1.02
same,normalized growth,"S. cerevisiae deletion strains, locus YPR163C, strain tif3, active compounds read low",1.02
same,normalized growth,"S. cerevisiae deletion strains, locus YPR167C, strain met16, active compounds read low",1.01
same,normalized growth,"S. cerevisiae deletion strains, strain wtn01, active compounds read low",1
same,normalized growth,"S. cerevisiae strains, strain wild type, active compounds read low",0.884 (active)

# Reference: PubChem BioAssay AID1159580 (chemical genetic matrix, 2015)
